Assay results reported in the supplement of paper PMC3656093.
± gives the standard deviation of the averaged measurements. The full ranking holds about 1,900 compounds; the median of “CD40L-induced NF-kB luciferase activity, plate-corrected, relative to DMSO (0) and IKK inhibitor VII (-100) controls” is about 0.032, and the lowest 2% start at about -26. The entries come from a sample that favours the lowest values as a whole.

These compounds were tested on BL2-NFkB-Luc (assay: CD40L-induced NF-kB luciferase activity, plate-corrected, relative to DMSO (0) and IKK inhibitor VII (-100) controls (% normalized activity); higher = more NF-kB reporter activity (less inhibition)). Details: 9.4 µM; stimulus: tCD40L 64 ng/ml; 4.5 h.
Method: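 BL2 B cells with a stable NF-kB response-element luciferase reporter (BL2-NFkB-Luc), 384-well. Cells were pre-incubated with compound at 9.4 uM for 1 h at 37 C, then stimulated with 64 ng/ml trimerized CD40L for 4.5 h; luciferase was read with Steady-Glo. Signal was normalised per plate in Genedata (median DMSO neutral control = 0, median IKK inhibitor VII at 50 uM = -100) with Assay Median plate-pattern correction; duplicate plates.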
In the case of `O=C(NN=Cc1ccc([N+](=O)[O-])o1)c1ccc(O)cc1`, the “CD40L-induced NF-kB luciferase activity” value is reported as -1.71 ± 0.97.
With `CC[C@]1(O)C[C@@H]2CN(CCc3c([nH]c4ccccc34)[C@@](C(=O)OC)(c3cc4c(cc3OC)N(C)[C@H]3[C@@](O)(C(=O)OC)[C@H](OC(C)=O)[C@]5(CC)C=CCN6CC[C@]43[C@@H]65)C2)C1` the “CD40L-induced NF-kB luciferase activity” value was -54.7 ± 1.7.
For `O=C(O)c1cc(-c2ccc3c(c2)OCO3)nc2ccc(Br)cc12`, the “CD40L-induced NF-kB luciferase activity” value was 9.08 ± 4.
In the case of `CCN(CC)CCCNC(=O)C1c2ccccc2Oc2ccccc21`, the “CD40L-induced NF-kB luciferase activity” value is reported as -3.46 ± 0.27.
`O=C(/C=C/c1ccco1)Nc1ccccc1C(=O)O` was tested, and the “CD40L-induced NF-kB luciferase activity” value was 1.64 ± 1.8.
`COc1cc2c(cc1OC)C(=S)NC(C)(C)C2` was tested, and the “CD40L-induced NF-kB luciferase activity” value was -9.01 ± 2.9.
For `CCc1cc2c(=O)c(-c3ccc(F)cc3)c(C)oc2cc1OCC(=O)O`, the “CD40L-induced NF-kB luciferase activity” value was 1.94 ± 0.96.
`CC(=O)OCC(=O)[C@@]12OC(C)(C)O[C@@H]1C[C@H]1[C@@H]3C[C@H](F)C4=CC(=O)C=C[C@]4(C)[C@@]3(F)[C@@H](O)C[C@@]12C` was tested, and the “CD40L-induced NF-kB luciferase activity” value was -11.4 ± 5.5.
`CC(=O)OCC(=O)[C@@]1(O)[C@H](C)C[C@H]2[C@@H]3CCC4=CC(=O)C=C[C@]4(C)[C@@]3(F)[C@@H](O)C[C@@]21C` was tested, and the “CD40L-induced NF-kB luciferase activity” value was -27.6 ± 1.
For `COc1ccc2c(c1)[nH]c1c(=O)n(Cc3ccccn3)cnc12`, the “CD40L-induced NF-kB luciferase activity” value was -0.0285 ± 6.5.
With `COC(=O)c1ccc(COc2ccc3c(C)c(C)c(=O)oc3c2C)o1` the “CD40L-induced NF-kB luciferase activity” value was -0.554 ± 5.
In the case of `CCCC(=O)O[C@]1(C(=O)COC(C)=O)CC[C@H]2[C@@H]3C[C@H](F)C4=CC(=O)C=C[C@]4(C)[C@@]3(F)[C@@H](O)C[C@@]21C`, the “CD40L-induced NF-kB luciferase activity” value is reported as -17.6 ± 1.6.
`CCc1cc(=O)oc2cc(OCc3nn[nH]n3)ccc12` was tested, and the “CD40L-induced NF-kB luciferase activity” value was -0.362 ± 2.4.
With `O=C(CCCN1C(=O)/C(=C\c2cccs2)SC1=S)Nc1ccccn1` the “CD40L-induced NF-kB luciferase activity” value was -2.54 ± 1.1.
With `O=c1ccn([C@@H]2O[C@H](CO)[C@@H](O)[C@H]2O)c(=O)[nH]1` the “CD40L-induced NF-kB luciferase activity” value was -6.55 ± 1.5.
In the case of `CC(C)c1ccc(OCc2ccc(C(=O)O)o2)cc1`, the “CD40L-induced NF-kB luciferase activity” value is reported as -32.6 ± 4.2.
With `O=C(NC(=S)N1CCCCC1)c1cccnc1` the “CD40L-induced NF-kB luciferase activity” value was -3.04 ± 2.8.
`CC1(C)O[C@@H]2C[C@H]3[C@@H]4C[C@H](F)C5=CC(=O)C=C[C@]5(C)[C@@]4(F)[C@@H](O)C[C@]3(C)[C@]2(C(=O)CO)O1` was tested, and the “CD40L-induced NF-kB luciferase activity” value was -23.7 ± 1.8.
With `COc1ccc(O)c(C(=O)/C=C/c2cc3ccccc3o2)c1` the “CD40L-induced NF-kB luciferase activity” value was 83.3 ± 3.2.
With `CC(=O)Oc1ccc(C2OC(=O)c3ccccc3N2C(C)=O)cc1` (stereo not given) the “CD40L-induced NF-kB luciferase activity” value was -32.9 ± 1.
`CC(=O)OCC(=O)C1=CCC2C3CCC4=CC(=O)C=CC4(C)C3(F)C(OC(C)=O)CC12C` (stereo not given) was tested, and the “CD40L-induced NF-kB luciferase activity” value was -4.87 ± 4.6.
In the case of `CCCC(=O)O[C@]1(C(=O)CO)CC[C@H]2[C@@H]3CCC4=CC(=O)CC[C@]4(C)[C@H]3[C@@H](O)C[C@@]21C`, the “CD40L-induced NF-kB luciferase activity” value is reported as -31.6 ± 7.7.
`O=C1OC(c2ccccc2)=C/C1=C/c1cccs1` was tested, and the “CD40L-induced NF-kB luciferase activity” value was 30.9 ± 2.3.
With `Cc1ccc2c(c1)C(CCN)C(=O)N2Cc1ccccc1` (stereo not given) the “CD40L-induced NF-kB luciferase activity” value was 1.33 ± 2.
In the case of `C[C@@H]1C[C@H]2[C@@H]3C[C@H](F)C4=CC(=O)C=C[C@]4(C)[C@@]3(F)[C@@H](O)C[C@]2(C)[C@@]1(O)C(=O)COC(=O)C(C)(C)C`, the “CD40L-induced NF-kB luciferase activity” value is reported as -29.5 ± 1.7.
`CCC(=O)O[C@]1(C(=O)CCl)[C@@H](C)C[C@H]2[C@@H]3CCC4=CC(=O)C=C[C@]4(C)[C@@]3(F)[C@@H](O)C[C@@]21C` was tested, and the “CD40L-induced NF-kB luciferase activity” value was -21.44 ± 0.014.
`COc1ccc(/C=C/C(=O)Nc2ccccc2C(=O)O)cc1OC` was tested, and the “CD40L-induced NF-kB luciferase activity” value was -57.1 ± 1.6.
`CCCCC[C@H](O)/C=C/[C@@H]1[C@@H](CCCCCCC(=O)O)[C@@H](O)C[C@H]1O` was tested, and the “CD40L-induced NF-kB luciferase activity” value was -29.5 ± 5.2.
In the case of `CCCCCC(=O)O[C@]1(C(C)=O)CC[C@H]2[C@@H]3CCC4=CC(=O)CC[C@]4(C)[C@H]3CC[C@@]21C`, the “CD40L-induced NF-kB luciferase activity” value is reported as -8.91 ± 0.8.
In the case of `COC(=O)C1=C(C)N(C)C(=S)NC1c1ccc(Cl)cc1` (stereo not given), the “CD40L-induced NF-kB luciferase activity” value is reported as -1.51 ± 7.8.
With `COc1ccccc1N1C(=O)C2CC(C)=C(C)CC2C1=O` (stereo not given) the “CD40L-induced NF-kB luciferase activity” value was -4.81 ± 2.4.
For `O=C1CCCCCN1Cc1ccccc1`, the “CD40L-induced NF-kB luciferase activity” value was 3.92 ± 5.3.
In the case of `C[C@@H]1C[C@H]2[C@@H]3CCC4=CC(=O)C=C[C@]4(C)[C@@]3(F)[C@@H](O)C[C@]2(C)[C@@]1(O)C(=O)COP(=O)(O)O`, the “CD40L-induced NF-kB luciferase activity” value is reported as -2.27 ± 0.67.
For `COc1ccc2c(CCNC(=O)c3ccc([N+](=O)[O-])cc3)c[nH]c2c1`, the “CD40L-induced NF-kB luciferase activity” value was -3.48 ± 6.8.
In the case of `COc1ccc(/C=C/C(=O)NC(=S)NN2CCCCC2c2cccnc2)cc1` (stereo not given), the “CD40L-induced NF-kB luciferase activity” value is reported as 1.59 ± 3.4.
For `C[C@@H]1C[C@H]2[C@@H]3CCC4=CC(=O)C=C[C@]4(C)[C@@]3(F)[C@@H](O)C[C@]2(C)[C@H]1C(=O)CO`, the “CD40L-induced NF-kB luciferase activity” value was -31.39 ± 0.23.
For `O=C1C(O)CC2c3ccccc3CC3(CCCC3)N12` (stereo not given), the “CD40L-induced NF-kB luciferase activity” value was 2.45 ± 2.2.
With `CC[C@]1(O)C[C@@H]2CN(CCc3c([nH]c4ccccc34)[C@@](C(=O)OC)(c3cc4c(cc3OC)N(C=O)[C@H]3[C@@](O)(C(=O)OC)[C@H](OC(C)=O)[C@]5(CC)C=CCN6CC[C@]43[C@@H]65)C2)C1` the “CD40L-induced NF-kB luciferase activity” value was -50.4 ± 4.8.
With `CCc1cc2c(=O)c(-c3nc4ccccc4n3C)coc2c(CN2CCN(C)CC2)c1O` the “CD40L-induced NF-kB luciferase activity” value was -3.98 ± 2.5.
`COc1ccccc1C1C(C#N)=C(N)Oc2c1oc(CO)cc2=O` (stereo not given) was tested, and the “CD40L-induced NF-kB luciferase activity” value was -1.31 ± 0.27.
`Cc1ccc(C(=O)NCCNC(=O)c2ccccc2)cc1` was tested, and the “CD40L-induced NF-kB luciferase activity” value was -2.5 ± 3.9.
For `COc1ccc(C2C(=O)c3ccccc3C2=O)cc1`, the “CD40L-induced NF-kB luciferase activity” value was 0.868 ± 0.29.
With `COc1cccc(CN2CCN(C(=O)c3ccc(-c4ccccc4)cc3)CC2)c1` the “CD40L-induced NF-kB luciferase activity” value was -7.33 ± 1.1.
With `COc1cc(C2CC(=O)NC3=C2C(=O)CC(C)(C)C3)ccc1O` (stereo not given) the “CD40L-induced NF-kB luciferase activity” value was 7.59 ± 2.5.
For `O=S(=O)(CCc1nc2ccccc2[nH]1)c1ccc(Cl)cc1`, the “CD40L-induced NF-kB luciferase activity” value was -12.2 ± 1.3.
In the case of `O=C(Cc1ccc(Br)cc1)c1ccc(O)cc1O`, the “CD40L-induced NF-kB luciferase activity” value is reported as 32.9 ± 18.
`O=C(c1cc2cc(Br)ccc2o1)N1CCCC1` was tested, and the “CD40L-induced NF-kB luciferase activity” value was 38.77 ± 0.2.
With `CC(C)CC(=O)OC1C(N2CCOCC2)c2c(ccc(/C=C/C(=O)N3CCOCC3)c2O)OC1(C)C` (stereo not given) the “CD40L-induced NF-kB luciferase activity” value was -1.24 ± 1.2.
With `O=C(Nc1ccc(N2CCOCC2)cc1)c1ccc(-c2ccccc2[N+](=O)[O-])o1` the “CD40L-induced NF-kB luciferase activity” value was 17.3 ± 0.45.
For `O=C1c2ccccc2N2C(=O)c3ccccc3C2N1Cc1ccco1` (stereo not given), the “CD40L-induced NF-kB luciferase activity” value was -3.98 ± 15.
In the case of `CCCCC[C@H](O)/C=C/[C@@H]1[C@@H](C/C=C\CCCC(=O)O)[C@@H](O)C[C@H]1O`, the “CD40L-induced NF-kB luciferase activity” value is reported as -2.36 ± 2.1.
`Cc1c(OC(=O)CNC(=O)OC(C)(C)C)ccc2c3c(c(=O)oc12)CCC3` was tested, and the “CD40L-induced NF-kB luciferase activity” value was 3.02 ± 3.5.
`O=C(OCCN1CCOCC1)c1cccs1` was tested, and the “CD40L-induced NF-kB luciferase activity” value was -4.77 ± 5.6.
With `CC(C)Cc1ccc(C(C)C(=O)O)cc1` (stereo not given) the “CD40L-induced NF-kB luciferase activity” value was 2.3 ± 5.
For `O=C1OC(Nc2ccc3c(c2)OCO3)c2ccccc21` (stereo not given), the “CD40L-induced NF-kB luciferase activity” value was -15.2 ± 0.48.
